# Source: PubChem BioAssay (The Scripps Research Institute Molecular Screening Center)
# Shown are actives, neighbours in structure and some others; about 2.6% of the full set was active somewhere.
# PKA-R1A activ: activators of PKA-R1A complex | P00514+P68181 | PKA-R1A dissociation, Cy5-IP20 fluorescence polarization; scaled: DMSO 0%, 113 µM cGMP 100% | activation, % at 11.4 µM | hit rate 0.083% among 340,000 | AID 504707;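 active = percent activation above the mean of all tested compounds plus 3 SD, cut at about 19% in these data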;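 also: higher means more PKAc released from R1A so a rise in polarization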
# PAFAH1B3 FP inh: PAFAH1B3 (human) inhibition; Q15102; recombinant PAFAH1B3, FP-rhodamine probe, fluorescence polarization; inhibition, % at 3.39 µM; hit rate 0.28% among 340,000; AID 492972;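 active = inhibition above the screen-wide average of all tested compounds plus 3 SD, cut at about 25% in these data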;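 also: 0% = enzyme with DMSO only and 100% = wells lacking PAFAH1B3 protein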
# PAFAH1B2 inh: PAFAH1B2 (human) inhibition; hit rate 1.2% among 340,000; recombinant PAFAH1B2, FP-rhodamine activity probe, fluorescence polarization; inhibition, % at 3.39 µM; AID 492953; P68402;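 active = inhibition above the mean of all tested compounds plus 3 SD, cut at about 24% in these data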;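 also: 0% = enzyme with DMSO and 100% = wells lacking PAFAH1B2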
# pPAFAH inh: pPAFAH (human) enzyme inhibition. recombinant pPAFAH, FP-rhodamine probe fluorescence polarization. inhibition, % at 3.39 µM. hit rate 1.5% among 330,000. AID 463082;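 active = inhibition above the mean inhibition across the screen plus 3 SD, cut at about 25% in these data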;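 also: inhibitors block binding of the rhodamine activity-based probe so polarization drops; 0% = enzyme with DMSO and 100% = wells lacking pPAFAH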
# Target sequence (Q13093 whole entry, looked up): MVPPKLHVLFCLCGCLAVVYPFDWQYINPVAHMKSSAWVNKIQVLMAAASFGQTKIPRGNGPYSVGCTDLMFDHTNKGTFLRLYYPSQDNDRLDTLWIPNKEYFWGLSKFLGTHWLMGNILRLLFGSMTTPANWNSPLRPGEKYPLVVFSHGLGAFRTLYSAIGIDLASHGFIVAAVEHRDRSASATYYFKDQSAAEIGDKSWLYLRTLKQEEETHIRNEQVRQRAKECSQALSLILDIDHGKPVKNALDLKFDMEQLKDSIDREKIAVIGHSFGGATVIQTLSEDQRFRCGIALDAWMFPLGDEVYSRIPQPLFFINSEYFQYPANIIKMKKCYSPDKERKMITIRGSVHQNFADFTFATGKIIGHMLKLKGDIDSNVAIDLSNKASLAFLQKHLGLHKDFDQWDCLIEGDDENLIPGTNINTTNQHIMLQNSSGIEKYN
# PAFAH2 FP inh: PAFAH2 (human) inhibition. Q99487. recombinant PAFAH2, FP-rhodamine activity probe, fluorescence polarization. inhibition, % at 3.39 µM. hit rate 0.99% among 340,000. AID 492956;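 active = inhibition above the mean over all tested compounds plus 3 SD, cut at about 30% in these data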;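 also: inhibitors block probe labeling of enzyme so polarization drops; 0% = enzyme with DMSO and 100% = wells lacking PAFAH2 protein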
# PKA-R2B act: activators of human PKA-R2B complex. P22694+P31323. PKA-R2B holoenzyme dissociation, Cy5-IP20 fluorescence polarization; R2B truncated from residue 108, S112A mutant; 0% DMSO only, 100% 113 µM cGMP. activation, % at 11.4 µM. hit rate 0.079% among 340,000;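 active = activation above a cutoff set at the mean over all compounds plus 3 SD, cut at about 18% in these data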;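 also: higher means more holoenzyme dissociation and a rise in polarization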
# PAFAH2 FP conf: PAFAH2 (human) inhibition, confirmed; hit rate 65% among 2,300; recombinant PAFAH2, FP-rhodamine activity probe, fluorescence polarization; shares compounds with PAFAH2 FP inh; inhibition, % at 3.39 µM;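 active = mean inhibition over three repeats above a set limit taken from the earlier primary screen, cut at about 30% in these data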;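 also: inhibitor blocks binding of rhodamine activity probe so polarization falls; 0% = enzyme with DMSO and 100% = wells lacking PAFAH2 protein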
# * = called active by the depositor; · = no result given.
SMILES,PKA-R1A activ,PAFAH1B3 FP inh,PAFAH1B2 inh,pPAFAH inh,PAFAH2 FP inh,PKA-R2B act,PAFAH2 FP conf
Cc1ccc(S(=O)(=O)N2CCOCC2)cc1C(=O)OCCOc1cccc(Cl)c1,-2,0,6,19,0,-11,·
O=C(CSc1nc2ccccc2c(=O)[nH]1)c1ccc(O)cc1O,-15,1,5,·,3,-2,·
COc1ccc2oc(C(=O)OCC(=O)NC3CC3)c(C)c2c1,-2,-1,3,2,18,-11,·
COc1cc(/C=N/NC(=O)c2ccc(COc3cc(C)ccc3C(C)C)cc2)cc(OC)c1O,3,7,0,7,-11,-9,·
CC1C=CCC2C(=O)N(c3ccc(Cl)cc3O)C(=O)C12 (configuration not stated),-3,9,7,3,35*,-5,23
O=C(COC(=O)c1ccc(CSc2ccc(Cl)cc2)cc1)Nc1ccccc1,-3,3,8,15,34*,-5,16
Cc1cccc(C(=O)OCC(=O)N2CCCCCC2)c1C,-12,12,4,2,9,-8,·
CC(C)[C@H](NC(=O)c1ccccc1)C(=O)Nc1cccc(S(=O)(=O)N2CCOCC2)c1,-3,6,2,1,7,8,·
Cc1nc(S/C(=C/c2ccc(-c3cccc(Cl)c3)o2)C(=O)O)n[nH]1,2,6,21,6,46*,10,32*
CN(C(=O)c1ccc(NC(=O)Cc2cccc(NC(=O)C3CCN(C(=O)C4CC4)CC3)c2)cc1)C1CCCC1,-3,1,4,0,-4,-3,·
O=C(OCCCc1cc2ccccc2c(=O)o1)c1ccc2c(c1)OCO2,-5,0,-2,8,38*,-6,15
CCSC1=N/C(=C\c2ccc(C(=O)O)cc2)C(=O)S1,-9,11,0,2,31*,-9,15
O=C(O)/C(=C\c1ccccc1OC(F)F)c1ccc(-c2ccccc2)cc1,0,3,-4,13,49*,-1,40*
CC1CCC(NC(=O)COC(=O)c2ccco2)CC1 (configuration not stated),3,0,6,-5,67*,1,65*
CCc1cccc(CC)c1N1C(=O)C2=C(SCCCS2)C1=O,-6,·,·,·,·,-2,·
O=c1oc(-c2cc3ccccc3o2)nc2sc3c(c12)CCCC3,11,0,-7,2,69*,-7,68*
O=c1oc(-c2cccc(S(=O)(=O)N3CCOCC3)c2)nc2ccccc12,0,-1,-1,0,61*,5,55*
COc1ccc(C2CC(c3ccccc3)=NN2C(=O)COC(=O)c2cc(S(=O)(=O)N3CCOCC3)ccc2Cl)cc1 (configuration not stated),-1,-15,-8,-2,31*,-12,23
COc1cccc(/C=C/C(=O)OCC(=O)Nc2cccc(S(=O)(=O)NC3=NCCCCC3)c2)c1,8,8,5,-1,50*,-3,42*
Cc1cccc(NC(=O)COC(=O)c2cccs2)c1C,5,-1,6,4,68*,-6,56*
CCOC(=O)c1ccc(NC(=O)c2nc[nH]c2C(=O)N[C@H](C)CO)cc1,-10,·,·,·,·,-13,·
O=Cc1ccc(-c2nc3ccccc3s2)o1,-1,1,-6,3,-5,-1,·
CSC1=NSC2=NC(=O)/C(=C\c3coc4ccccc4c3=O)C(=N)N12,4,2,10,4,26,-3,·
O=C(COC(=O)/C=C/c1ccc(Cl)c(Cl)c1)NC1CC1,-1,7,9,6,17,5,·
COc1ccc2c(c1)CSC(c1ccccc1)C2=O (configuration not stated),4,·,·,·,·,2,·
SMILES,PKA-R1A activ,PAFAH1B3 FP inh,PAFAH1B2 inh,pPAFAH inh,PAFAH2 FP inh,PKA-R2B act,PAFAH2 FP conf
O=c1oc(/C=C/c2ccccc2)nc2sc3c(c12)CCC3,10,15,0,6,66*,9,60*
COc1ccc2oc(C(=O)OCC(=O)Nc3ccccc3)c(C)c2c1,-5,8,0,10,61*,-9,52*
O=C(COC(=O)c1ccco1)Nc1ccc(Br)cc1,-7,6,4,1,77*,-3,69*
CC1C(=O)N(Cc2cn(CCC3OCCCO3)nn2)CCS(=O)(=O)N1Cc1ccc(-c2ccc(Cl)c(Cl)c2)cc1 (configuration not stated),-8,·,·,·,·,6,·
CCC(=O)Nc1ccc(-c2ccc(NC(=O)CC)c(OC)c2)cc1OC,-7,2,6,6,-2,-13,·
O=C(O)CCN1C(=O)/C(=C/c2ccc(-c3nc4ccccc4s3)o2)SC1=S,6,20,4,14,18,-6,·
Cc1cc(C)n(CCCNC(=O)C2CC(=O)N(Cc3ccccc3)C2)n1 (configuration not stated),-7,9,2,1,3,-14,·
O=C(NNC(=O)C12CC3CC(CC(C3)C1)C2)c1ccccn1,4,16,8,5,37*,7,18
O=C(COC(=O)C1=COCCO1)Nc1ccc(Oc2ccccc2)cc1,0,-1,-4,6,83*,5,77*
O=C(C=Cc1cccs1)c1ccc(Cl)s1,-7,-3,2,·,-1,-1,·
CCC(=Cc1ccccc1O)c1ccncc1,-5,-3,0,·,-2,-6,·
CN(C)S(=O)(=O)c1ccc(Cl)c(NC(=O)COC(=O)/C=C/c2ccc3ccccc3n2)c1,8,6,-5,-1,-1,-7,·
COc1ccc(/C=C/C(=O)OCC(=O)Nc2ccc(Cl)cc2F)cc1S(=O)(=O)N1CCOCC1,0,4,3,2,73*,1,48*
Cc1cc(=O)oc2c1ccc1oc(/C(=N/O)c3ccccc3)c(C)c12,1,-5,-2,4,37*,-3,29
CC1CCc2sc(C(=O)OCC(=O)NCc3ccccc3)cc2C1 (configuration not stated),6,8,3,9,38*,-3,40*
Cc1cc(SCc2ccc(C(F)(F)F)cc2)nc(=O)[nH]1,-4,3,8,4,-4,-5,·
COCCSc1nnc(NC(=O)CCS(=O)(=O)c2ccccc2)s1,-9,3,8,2,-5,-20,·
O=C(COC(=O)C1CC2C=CC1C2)Nc1cccc(S(=O)(=O)N2CCCCC2)c1 (configuration not stated),-12,-2,6,7,53*,-7,41*
CCOCCCN(CC(=O)NC1CCCC1)C(=O)C(=O)Nc1ccc2c(c1)OCCO2,0,-2,6,-5,-2,1,·
Cc1ccc(NC(=O)COC(=O)c2ccccc2F)cc1S(=O)(=O)N1CCCCC1,4,-1,1,·,67*,-14,59*
